Laboratory results reported in the supplement of paper PMC11732987, “Enantioselective OTUD7B fragment discovery through chemoproteomics screening and high-throughput optimisation” (Communications Chemistry, 2025).

Tests used:
Experiment in all cases: log2 ratio of Biotin-Ahx-Ub-VS probe labelling (fragment/DMSO); higher = less target engagement (more negative = stronger competition), active = hit call of the paper (q ≤ 0.05, log2 ratio ≤ -1)
Settings in all cases: compound concentration: 200 uM; treatment time: 3 h
OTUD6B = molecular target: T1, OTUD6B (UniProt Q8N6M0)
T1 sequence (whole entry): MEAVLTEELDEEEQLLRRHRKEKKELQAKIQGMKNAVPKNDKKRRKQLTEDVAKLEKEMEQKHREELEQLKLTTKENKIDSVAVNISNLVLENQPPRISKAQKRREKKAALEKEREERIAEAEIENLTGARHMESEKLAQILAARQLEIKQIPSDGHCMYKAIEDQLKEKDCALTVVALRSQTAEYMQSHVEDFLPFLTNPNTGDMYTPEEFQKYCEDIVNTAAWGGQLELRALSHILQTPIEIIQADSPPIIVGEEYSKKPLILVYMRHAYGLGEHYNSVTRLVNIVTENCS
How it was run: (§1)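 Labelling with Biotin-Ahx-Ub-VS (0.5 µM final, 1 h) followed a 3 h triplicate treatment of HEK293T lysate (495 µg per sample, Tris/CHAPS/IGEPAL buffer with protease inhibitors) with fragment at 200 µM or vehicle. Labelled DUBs were NeutrAvidin-enriched, digested with LysC and trypsin, and run by diaPASEF LC-MS/MS. The values, average log2 fragment/vehicle ratios by unpaired t-test, come from global-median-normalised Spectronaut label-free quantities. Proteins with ≥2 unique peptides were used.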

OTUD7B = molecular target: T2, OTUD7B (UniProt Q6GQQ9)
T2 sequence (whole entry): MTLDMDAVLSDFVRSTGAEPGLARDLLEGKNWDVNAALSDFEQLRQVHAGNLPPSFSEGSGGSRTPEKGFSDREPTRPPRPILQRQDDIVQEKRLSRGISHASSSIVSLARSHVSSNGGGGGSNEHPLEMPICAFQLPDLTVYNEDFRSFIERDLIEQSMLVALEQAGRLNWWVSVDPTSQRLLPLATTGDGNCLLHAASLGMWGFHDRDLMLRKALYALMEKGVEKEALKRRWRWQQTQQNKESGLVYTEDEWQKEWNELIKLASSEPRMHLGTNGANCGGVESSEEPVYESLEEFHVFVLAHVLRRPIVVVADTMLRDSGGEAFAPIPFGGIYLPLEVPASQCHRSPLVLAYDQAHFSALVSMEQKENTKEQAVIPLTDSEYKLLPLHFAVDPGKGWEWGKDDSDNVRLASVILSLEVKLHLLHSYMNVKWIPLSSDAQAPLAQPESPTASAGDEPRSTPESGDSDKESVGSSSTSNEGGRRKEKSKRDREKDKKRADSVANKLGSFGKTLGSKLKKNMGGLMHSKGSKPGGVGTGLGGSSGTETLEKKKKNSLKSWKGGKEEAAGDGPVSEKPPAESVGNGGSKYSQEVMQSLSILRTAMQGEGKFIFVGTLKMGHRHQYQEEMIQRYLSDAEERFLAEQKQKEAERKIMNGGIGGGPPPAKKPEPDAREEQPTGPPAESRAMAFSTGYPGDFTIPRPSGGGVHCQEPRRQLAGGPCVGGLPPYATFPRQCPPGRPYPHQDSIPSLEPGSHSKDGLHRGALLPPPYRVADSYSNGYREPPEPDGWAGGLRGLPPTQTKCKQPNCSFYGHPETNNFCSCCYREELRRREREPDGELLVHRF
How it was run: as §1

PRPF8 = PRPF8 (UniProt Q6P2Q9)
How it was run: as §1

PSMD7 = molecular target: T3, PSMD7 (UniProt P51665)
T3 sequence (whole entry): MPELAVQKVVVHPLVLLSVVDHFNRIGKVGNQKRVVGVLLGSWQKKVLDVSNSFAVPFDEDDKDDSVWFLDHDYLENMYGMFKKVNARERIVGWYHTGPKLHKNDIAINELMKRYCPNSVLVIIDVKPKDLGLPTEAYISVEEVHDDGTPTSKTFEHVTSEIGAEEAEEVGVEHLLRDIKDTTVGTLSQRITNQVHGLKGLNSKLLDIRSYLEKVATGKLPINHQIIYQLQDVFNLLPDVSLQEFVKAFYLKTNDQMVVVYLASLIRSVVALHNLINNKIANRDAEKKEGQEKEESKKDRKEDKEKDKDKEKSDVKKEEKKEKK
How it was run: as §1

UCHL1 = UCHL1 (UniProt P09936)
How it was run: as §1

UCHL3 = molecular target: T4, UCHL3 (UniProt P15374)
T4 sequence (whole entry): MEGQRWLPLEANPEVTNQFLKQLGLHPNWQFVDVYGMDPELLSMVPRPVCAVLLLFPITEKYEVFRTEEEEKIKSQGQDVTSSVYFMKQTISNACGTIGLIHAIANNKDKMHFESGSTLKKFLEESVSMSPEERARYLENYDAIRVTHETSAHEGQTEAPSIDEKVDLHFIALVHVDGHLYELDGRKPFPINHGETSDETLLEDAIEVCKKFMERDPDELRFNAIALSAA
How it was run: as §1

UCHL5 = molecular target: T5, UCHL5 (UniProt Q9Y5K5)
T5 sequence (whole entry): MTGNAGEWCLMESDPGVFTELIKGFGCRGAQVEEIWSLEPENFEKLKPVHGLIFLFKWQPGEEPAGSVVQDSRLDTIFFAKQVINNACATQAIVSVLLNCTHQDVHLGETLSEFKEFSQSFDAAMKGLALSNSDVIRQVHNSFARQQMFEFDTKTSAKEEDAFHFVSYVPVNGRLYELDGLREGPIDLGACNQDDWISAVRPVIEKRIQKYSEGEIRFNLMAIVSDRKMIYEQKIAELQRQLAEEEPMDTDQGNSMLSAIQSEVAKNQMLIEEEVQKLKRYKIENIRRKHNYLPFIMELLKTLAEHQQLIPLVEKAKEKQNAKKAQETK
How it was run: as §1

USP10 = USP10 (UniProt Q14694)
How it was run: as §1

USP15 = molecular target: T6, USP15 (UniProt Q9Y4E8)
T6 sequence (whole entry): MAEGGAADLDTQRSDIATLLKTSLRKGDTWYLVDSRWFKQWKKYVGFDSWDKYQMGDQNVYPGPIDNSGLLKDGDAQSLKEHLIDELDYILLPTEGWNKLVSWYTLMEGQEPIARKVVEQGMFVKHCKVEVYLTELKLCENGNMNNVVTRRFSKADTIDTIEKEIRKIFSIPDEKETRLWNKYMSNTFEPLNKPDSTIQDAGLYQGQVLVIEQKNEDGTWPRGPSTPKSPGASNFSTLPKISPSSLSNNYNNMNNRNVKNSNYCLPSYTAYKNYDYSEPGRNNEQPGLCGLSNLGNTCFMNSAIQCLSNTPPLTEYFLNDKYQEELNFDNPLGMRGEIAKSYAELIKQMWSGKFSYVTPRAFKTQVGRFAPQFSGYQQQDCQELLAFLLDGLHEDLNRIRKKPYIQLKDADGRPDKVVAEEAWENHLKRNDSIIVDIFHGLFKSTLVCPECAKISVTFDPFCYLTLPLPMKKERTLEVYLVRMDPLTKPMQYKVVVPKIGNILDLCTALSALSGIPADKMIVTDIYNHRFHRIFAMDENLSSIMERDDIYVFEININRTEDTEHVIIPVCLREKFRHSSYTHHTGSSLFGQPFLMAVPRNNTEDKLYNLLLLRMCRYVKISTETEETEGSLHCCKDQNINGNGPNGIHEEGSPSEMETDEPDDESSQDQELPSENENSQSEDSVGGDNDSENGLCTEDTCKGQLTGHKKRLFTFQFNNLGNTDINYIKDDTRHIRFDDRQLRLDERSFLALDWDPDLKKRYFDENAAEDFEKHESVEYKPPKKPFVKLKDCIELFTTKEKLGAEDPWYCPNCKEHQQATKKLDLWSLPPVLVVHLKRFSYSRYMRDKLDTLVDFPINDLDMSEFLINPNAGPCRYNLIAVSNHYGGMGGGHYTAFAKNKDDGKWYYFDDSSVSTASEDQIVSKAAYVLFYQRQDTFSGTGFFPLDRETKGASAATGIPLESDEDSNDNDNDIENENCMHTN
How it was run: as §1

USP16 = USP16 (UniProt Q9Y5T5)
How it was run: as §1

Measured: log2 ratio of Biotin-Ahx-Ub-VS probe labelling

Chain of USP10 (Q14694 whole entry): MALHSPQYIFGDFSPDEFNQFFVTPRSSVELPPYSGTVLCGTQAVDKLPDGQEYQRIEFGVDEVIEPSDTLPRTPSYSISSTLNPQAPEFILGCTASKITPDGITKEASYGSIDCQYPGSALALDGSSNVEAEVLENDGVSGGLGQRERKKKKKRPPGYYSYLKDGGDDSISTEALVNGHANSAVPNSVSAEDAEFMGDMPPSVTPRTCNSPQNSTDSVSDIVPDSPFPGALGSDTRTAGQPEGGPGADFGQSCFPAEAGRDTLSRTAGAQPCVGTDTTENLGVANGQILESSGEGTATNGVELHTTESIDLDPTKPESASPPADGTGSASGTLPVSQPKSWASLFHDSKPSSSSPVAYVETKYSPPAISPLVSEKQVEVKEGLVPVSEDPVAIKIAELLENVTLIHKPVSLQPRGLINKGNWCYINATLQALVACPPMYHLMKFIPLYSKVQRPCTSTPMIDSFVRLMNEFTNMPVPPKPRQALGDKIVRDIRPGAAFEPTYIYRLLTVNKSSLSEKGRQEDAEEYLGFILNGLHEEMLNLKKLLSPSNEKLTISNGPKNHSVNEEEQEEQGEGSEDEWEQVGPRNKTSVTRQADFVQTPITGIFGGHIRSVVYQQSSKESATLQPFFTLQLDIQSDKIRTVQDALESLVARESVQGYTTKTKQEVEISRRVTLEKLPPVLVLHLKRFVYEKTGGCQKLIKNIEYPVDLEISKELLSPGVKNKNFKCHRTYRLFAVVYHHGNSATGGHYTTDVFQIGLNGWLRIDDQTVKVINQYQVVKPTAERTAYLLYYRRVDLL
Chain of UCHL1 (P09936 whole entry, looked up): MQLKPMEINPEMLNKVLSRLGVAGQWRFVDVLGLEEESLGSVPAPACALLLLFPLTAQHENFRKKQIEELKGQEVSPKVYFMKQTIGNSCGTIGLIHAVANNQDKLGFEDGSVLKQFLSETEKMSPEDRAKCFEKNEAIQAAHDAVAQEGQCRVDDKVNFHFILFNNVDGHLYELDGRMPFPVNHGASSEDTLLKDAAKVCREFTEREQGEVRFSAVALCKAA
Chain of USP16 (Q9Y5T5 whole entry, looked up): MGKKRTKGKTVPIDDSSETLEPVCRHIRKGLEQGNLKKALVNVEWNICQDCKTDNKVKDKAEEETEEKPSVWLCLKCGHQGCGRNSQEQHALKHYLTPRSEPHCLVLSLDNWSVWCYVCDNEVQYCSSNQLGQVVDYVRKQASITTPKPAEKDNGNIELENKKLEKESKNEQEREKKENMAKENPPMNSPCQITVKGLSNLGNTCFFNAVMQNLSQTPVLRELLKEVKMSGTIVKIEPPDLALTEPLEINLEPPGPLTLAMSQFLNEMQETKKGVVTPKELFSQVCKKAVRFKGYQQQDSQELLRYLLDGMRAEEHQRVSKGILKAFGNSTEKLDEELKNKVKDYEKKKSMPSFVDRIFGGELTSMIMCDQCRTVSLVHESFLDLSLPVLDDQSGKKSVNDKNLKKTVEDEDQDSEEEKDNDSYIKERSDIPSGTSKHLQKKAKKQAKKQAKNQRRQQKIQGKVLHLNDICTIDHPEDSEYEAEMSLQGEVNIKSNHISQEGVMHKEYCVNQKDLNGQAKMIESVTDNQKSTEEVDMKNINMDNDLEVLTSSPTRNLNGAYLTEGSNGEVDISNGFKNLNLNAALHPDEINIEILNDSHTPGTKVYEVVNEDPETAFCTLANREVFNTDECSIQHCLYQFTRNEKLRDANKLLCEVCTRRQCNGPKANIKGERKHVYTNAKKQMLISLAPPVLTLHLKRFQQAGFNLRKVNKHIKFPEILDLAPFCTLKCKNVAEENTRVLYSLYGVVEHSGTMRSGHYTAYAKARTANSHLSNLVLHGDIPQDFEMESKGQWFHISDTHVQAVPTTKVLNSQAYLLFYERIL

Cc1nc(CN2CCN(C(=O)CCl)CC2)cs1
active: UCHL1 -1.72
inactive: OTUD6B -0.238 | OTUD7B -0.265 | PRPF8 0.211 | PSMD7 -0.333 | UCHL3 -0.051 | UCHL5 -0.0894 | USP10 -0.0627 | USP15 -0.32 | USP16 -0.55
